The text below walks through data of PubChem BioAssay (NCATS).

The structures appear in SMILES notation. Calls of active or inactive are those of the source. The rule behind the calls is not given here.

For this assay the following is noted: Ebola virus entry assay, reporter ratio channel; Channel type: primary.
By AC50 is commonly meant the concentration at which the activity in the assay is half-maximal. `CN(C)CCOc1ccccc1Cc1ccccc1`: the half-maximal activity concentration (AC50) is 3.16 µM (active).
As to `NCc1ccccc1Sc1ccccc1CO`, the AC50 is 20 µM (active).
On the same count and under the same terms, for `CCCOC(C(=O)OC1CCN(C)CC1)(c1ccccc1)c1ccccc1` the value was 7.08 µM (active); for `COc1cc2c(cc1OC)-c1cc(=Nc3c(C)cc(C)cc3C)n(C)c(=O)n1CC2`, 15.8 µM (active); for `CCN(CC)CCOC(=O)C(c1ccccc1)c1ccccc1`, 39.8 µM (active).
The same measure, in the same setting: for `N[C@H](C(=O)O)[C@@H](O)c1ccc(O)c(O)c1` the value was 20 µM (active); for `CCCCOc1cc(C(=O)OCCN(CC)CC)ccc1N`, 31.6 µM (active); for `CCOC(=O)COc1ccc2c(C)c(CCN(CC)CC)c(=O)oc2c1Cl`, 25.1 µM (active).
Consider `CCN(CC)CCOC(=O)C(Cc1cccc2ccccc12)CC1CCCO1` (centres undefined), for which the concentration at half-maximal activity (AC50) is 11.2 µM (active).
As for `CO[C@@H]1[C@@H](O[C@@H]2O[C@H](C)[C@@H](O[C@H]3C[C@@](C)(O)[C@@H](O)[C@H](C)O3)[C@H](N(C)C)[C@H]2O)[C@@H](CC=O)C[C@@H](C)[C@@H](O[C@@H]2CC[C@H](N(C)C)[C@@H](C)O2)/C=C/C=C/C[C@@H](C)OC(=O)C[C@H]1OC(C)=O`, the AC50 is 3.55 µM (active).
Same read-out and setting: the same measure for `CN(C)CCOC(c1ccccc1)c1ccc(Br)cc1` (centres undefined): 11.2 µM (active); for `CC(C)(C)c1ccc(C(O)CCCN2CCC(C(O)(c3ccccc3)c3ccccc3)CC2)cc1` (centres undefined): 0.891 µM (active).
The same measure, in the same setting: for `CCN(CC)CCOc1ccccc1C(=O)CCc1ccccc1` the value was 14.1 µM (active); for `COC(=O)Nc1nc2ccc(S(=O)c3ccccc3)cc2[nH]1` (centres undefined), 1.78 µM (active).
For the compound `CN(C)C/C=C(/c1ccc(Br)cc1)c1cccnc1`, the concentration at half-maximal activity (AC50) was 35.5 µM (active).
`CCN1C(=O)c2ccccc2C1Nc1ccc(OCCN2CCCCC2)cc1` (centres undefined): the AC50 is 15.8 µM (active).
For the compound `COc1ccc(CCN(C)CCCC(C#N)(c2cc(OC)c(OC)c(OC)c2)C(C)C)cc1OC` (centres undefined), the concentration at half-maximal activity (AC50) was 14.1 µM (active).
Same read-out and setting: the same measure for `O=C(OCC(O)CO)c1ccccc1Nc1ccnc2cc(Cl)ccc12` (centres undefined): 20 µM (active); for `CN(C)CCOC(c1ccccc1)c1ccccc1`: 17.8 µM (active).
For the compound `CN1CCN(C2=Nc3cc(F)ccc3Cc3ccccc32)CC1`, the half-maximal activity concentration (AC50) is 31.6 µM (active).
With `Cc1c(C)c2c(c(C)c1OC(=O)CCC(=O)OCCO)CC[C@@](C)(CCC[C@H](C)CCC[C@H](C)CCCC(C)C)O2`, the half-maximal activity concentration (AC50) is 39.8 µM (active).
On to `CCCCCN=C(N)N/N=C/c1c[nH]c2ccc(OC)cc12`, for which the concentration at half-maximal activity (AC50) is 3.16 µM (active).
Turning to `CC(NCCC(c1ccccc1)c1ccccc1)c1ccccc1` (centres undefined), the half-maximal activity concentration (AC50) was 2.51 µM (active).
As for `CCCCCCCCCCCCCCCCCCNC(=O)OC1CCN(C(=O)OC[C@H](COC(=O)N(Cc2cccc[n+]2CC)C(=O)c2ccccc2OC)OC)CC1`, the result was inactive.
With `O=c1c(-c2ccccc2)c1-c1ccccc1`, the AC50 is 39.8 µM (active).
`CCN(CC)CCOc1ccc(C(O)(Cc2ccc(Cl)cc2)c2ccc(C)cc2)cc1` (centres undefined): the concentration at half-maximal activity (AC50) was 1.78 µM (active).
In the case of `C#C[C@]1(O)CC[C@H]2[C@@H]3[C@H](C)CC4=C(CCC(=O)C4)[C@H]3CC[C@@]21C`, the AC50 is 15.8 µM (active).
Still for that read-out and setting: the same measure for `CN(C)CCCSc1ccccc1NC(=O)/C=C/c1ccccc1`: 12.6 µM (active); for `C=CCc1ccccc1OCC(O)CNC(C)C` (centres undefined): 25.1 µM (active).
`Cc1cc(O)c(C(C)C)cc1Cl`: the outcome was inactive.
Regarding `CCCCOc1ccc(C(=O)CCN2CCCCC2)cc1`, the AC50 was 31.6 µM (active).
For the compound `Cc1cccc(N(C)C(=S)Oc2ccc3c(c2)CCC3)c1`, the half-maximal activity concentration (AC50) is 39.8 µM (active).
As for `CCCCCCCCOc1ccccc1C(=O)Nc1ccc(C(=O)OCC[N+](C)(CC)CC)cc1`, the AC50 is 2.51 µM (active).
Same read-out and setting: for `CCCCCCCCNC(C)C(O)c1ccc(SC(C)C)cc1` (centres undefined) the value was 11.2 µM (active).
On the same count and under the same terms, the same measure for `O=C(CCN1CCN2CCCC2C1)N1c2ccccc2Sc2ccc(Cl)cc21` (centres undefined): 10 µM (active).
Same read-out and setting: for `O[C@@H](COc1cccc2ncccc12)CN1CCN(C2c3ccccc3[C@@H]3[C@H](c4ccccc42)C3(F)F)CC1` (some centres undefined) the value was 10 µM (active); for `CCCCN(CCCC)CCC(O)c1cc2c(Cl)cc(Cl)cc2c2cc(C(F)(F)F)ccc12` (centres undefined), 4.47 µM (active); for `CCN(CC)CCNc1ccc(CO)c2sc3ccccc3c(=O)c12`, 14.1 µM (active).
Consider `CCN1CCCC(OC(=O)C(c2ccccc2)c2ccccc2)C1` (centres undefined), for which the concentration at half-maximal activity (AC50) was 20 µM (active).
